Of roughly 8,800 targets only a part is listed; those with a hit were picked by preference. About 0.5% of all pairs of compound and target were hits. Values without a mark were called inactive.
What was measured:
Test in all cases: log2 fold change, soluble protein after heating vs DMSO (PISA); higher = thermal stabilisation; K562 lysate, 10 uM; active = over 0.2 and 3.5 SD of the protein, either way, in both replicates (recomputed)
crizotinib = compound: C[C@@H](Oc1cc(-c2cnn(C3CCNCC3)c2)cnc1N)c1c(Cl)ccc(F)c1Cl [crizotinib]
Summary of the method: (§1)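 Thermal stability, expressed as log-two fold change relative to solvent controls, is given from duplicates. Crude K562 extract in PBS pH 7.4 with 1 mM MgCl2, at 1 mg/mL protein, was treated with 10 μM compound for 30 min and heated in aliquots for 3 min across 48°C-58°C. After pooling, adjustment to 0.5% NP-40 at 4°C and centrifugation at 21,000xg for 90 min, supernatant protein was measured by TMTpro 16plex LC-MS/MS with channel sums equalised.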

[1] = compound: C[C@H](C1=CC=C(C=C1)C(=O)NC2=C3C=CNC3=NC=C2)N
Summary of the method: as §1

duvelisib = compound: C[C@H](Nc1ncnc2nc[nH]c12)c1cc2cccc(Cl)c2c(=O)n1-c1ccccc1 [duvelisib]
Summary of the method: as §1

gandotinib = compound: Cc1cc(Nc2cc(CN3CCOCC3)c3nc(C)c(Cc4ccc(Cl)cc4F)n3n2)n[nH]1 [gandotinib]
Summary of the method: as §1

tozasertib = compound: Cc1cc(Nc2cc(N3CCN(C)CC3)nc(Sc3ccc(NC(=O)C4CC4)cc3)n2)n[nH]1 [tozasertib]
Summary of the method: as §1

doramapimod = compound: Cc1ccc(-n2nc(C(C)(C)C)cc2NC(=O)Nc2ccc(OCCN3CCOCC3)c3ccccc23)cc1 [doramapimod]
Summary of the method: as §1

[2] = compound: Cc1cccc(CC(=O)N2CCc3c2ccc(-c2cn(C)c4ncnc(N)c24)c3F)n1
Summary of the method: as §1

nilotinib = compound: Cc1cn(-c2cc(NC(=O)c3ccc(C)c(Nc4nccc(-c5cccnc5)n4)c3)cc(C(F)(F)F)c2)cn1 [nilotinib]
Summary of the method: as §1

[3] = compound: Cc1nc(Nc2n[nH]c3c2CN(C(=O)N[C@H](CN(C)C)c2ccccc2)C3(C)C)c2sccc2n1
Summary of the method: as §1

dasatinib = compound: Cc1nc(Nc2ncc(C(=O)Nc3c(C)cccc3Cl)s2)cc(N2CCN(CCO)CC2)n1 [dasatinib]
Summary of the method: as §1

[4] = compound: Cc1ncc(-c2ccnc(Nc3ccc(S(C)(=O)=O)cc3)n2)n1C(C)C
Summary of the method: as §1

[5] = compound: Cn1cc(-c2ccc3c(c2)CCN3C(=O)Cc2cccc(C(F)(F)F)c2)c2c(N)ncnc21
Summary of the method: as §1

quisinostat = compound: Cn1cc(CNCC2CCN(c3ncc(C(=O)NO)cn3)CC2)c2ccccc21 [quisinostat]
Summary of the method: as §1

tipifarnib = compound: Cn1cncc1[C@@](N)(c1ccc(Cl)cc1)c1ccc2c(c1)c(-c1cccc(Cl)c1)cc(=O)n2C [tipifarnib]
Summary of the method: as §1

[6] = compound: NC(=O)Nc1cc(-c2cccc(F)c2)sc1C(=O)N[C@H]1CCCNC1
Summary of the method: as §1

[7] = compound: NC1(c2ccc(-c3nc4ccn5c(=O)[nH]nc5c4cc3-c3ccccc3)cc2)CCC1
Summary of the method: as §1

lapatinib = compound: CS(=O)(=O)CCNCc1ccc(-c2ccc3ncnc(Nc4ccc(OCc5cccc(F)c5)c(Cl)c4)c3c2)o1 [lapatinib]
Summary of the method: as §1

pictilisib = compound: CS(=O)(=O)N1CCN(Cc2cc3nc(-c4cccc5[nH]ncc45)nc(N4CCOCC4)c3s2)CC1 [pictilisib]
Summary of the method: as §1

bafetinib = compound: Cc1ccc(NC(=O)c2ccc(CN3CC[C@H](N(C)C)C3)c(C(F)(F)F)c2)cc1Nc1nccc(-c2cncnc2)n1 [bafetinib]
Summary of the method: as §1

[8] = compound: NC(=O)c1cnc(N[C@@H]2CCCC[C@@H]2N)nc1Nc1cccc(-n2nccn2)c1
Summary of the method: as §1

Sequence of UniProt Q4G0T1 (Q4G0T1 whole entry, looked up): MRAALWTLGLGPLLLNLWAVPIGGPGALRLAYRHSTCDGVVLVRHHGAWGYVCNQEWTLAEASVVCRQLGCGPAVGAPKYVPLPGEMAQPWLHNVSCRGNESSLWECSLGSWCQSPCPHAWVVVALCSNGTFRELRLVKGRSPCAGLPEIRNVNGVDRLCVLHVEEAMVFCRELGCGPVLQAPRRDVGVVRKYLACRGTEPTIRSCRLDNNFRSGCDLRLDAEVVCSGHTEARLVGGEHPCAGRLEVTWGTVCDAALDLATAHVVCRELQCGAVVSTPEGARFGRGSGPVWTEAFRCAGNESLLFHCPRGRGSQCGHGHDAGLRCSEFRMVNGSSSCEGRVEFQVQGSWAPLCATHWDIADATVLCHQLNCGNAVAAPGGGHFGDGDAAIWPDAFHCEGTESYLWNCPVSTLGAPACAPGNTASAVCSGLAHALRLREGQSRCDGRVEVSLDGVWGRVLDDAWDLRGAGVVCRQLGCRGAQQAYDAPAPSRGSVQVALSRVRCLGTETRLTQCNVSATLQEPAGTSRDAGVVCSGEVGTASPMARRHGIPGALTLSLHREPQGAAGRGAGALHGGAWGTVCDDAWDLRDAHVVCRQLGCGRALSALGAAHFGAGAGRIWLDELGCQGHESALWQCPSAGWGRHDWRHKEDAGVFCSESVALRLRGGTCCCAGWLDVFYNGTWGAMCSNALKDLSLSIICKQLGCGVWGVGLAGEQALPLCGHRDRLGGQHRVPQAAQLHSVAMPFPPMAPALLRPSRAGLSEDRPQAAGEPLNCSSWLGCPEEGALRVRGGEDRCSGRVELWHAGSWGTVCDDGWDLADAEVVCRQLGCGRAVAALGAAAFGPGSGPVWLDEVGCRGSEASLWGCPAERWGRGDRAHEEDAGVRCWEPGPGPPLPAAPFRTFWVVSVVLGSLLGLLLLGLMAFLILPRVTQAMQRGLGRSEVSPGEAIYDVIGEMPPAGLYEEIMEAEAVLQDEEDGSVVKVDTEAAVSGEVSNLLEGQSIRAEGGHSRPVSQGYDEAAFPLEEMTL
Sequence of UniProt Q05397 (Q05397 whole entry, looked up): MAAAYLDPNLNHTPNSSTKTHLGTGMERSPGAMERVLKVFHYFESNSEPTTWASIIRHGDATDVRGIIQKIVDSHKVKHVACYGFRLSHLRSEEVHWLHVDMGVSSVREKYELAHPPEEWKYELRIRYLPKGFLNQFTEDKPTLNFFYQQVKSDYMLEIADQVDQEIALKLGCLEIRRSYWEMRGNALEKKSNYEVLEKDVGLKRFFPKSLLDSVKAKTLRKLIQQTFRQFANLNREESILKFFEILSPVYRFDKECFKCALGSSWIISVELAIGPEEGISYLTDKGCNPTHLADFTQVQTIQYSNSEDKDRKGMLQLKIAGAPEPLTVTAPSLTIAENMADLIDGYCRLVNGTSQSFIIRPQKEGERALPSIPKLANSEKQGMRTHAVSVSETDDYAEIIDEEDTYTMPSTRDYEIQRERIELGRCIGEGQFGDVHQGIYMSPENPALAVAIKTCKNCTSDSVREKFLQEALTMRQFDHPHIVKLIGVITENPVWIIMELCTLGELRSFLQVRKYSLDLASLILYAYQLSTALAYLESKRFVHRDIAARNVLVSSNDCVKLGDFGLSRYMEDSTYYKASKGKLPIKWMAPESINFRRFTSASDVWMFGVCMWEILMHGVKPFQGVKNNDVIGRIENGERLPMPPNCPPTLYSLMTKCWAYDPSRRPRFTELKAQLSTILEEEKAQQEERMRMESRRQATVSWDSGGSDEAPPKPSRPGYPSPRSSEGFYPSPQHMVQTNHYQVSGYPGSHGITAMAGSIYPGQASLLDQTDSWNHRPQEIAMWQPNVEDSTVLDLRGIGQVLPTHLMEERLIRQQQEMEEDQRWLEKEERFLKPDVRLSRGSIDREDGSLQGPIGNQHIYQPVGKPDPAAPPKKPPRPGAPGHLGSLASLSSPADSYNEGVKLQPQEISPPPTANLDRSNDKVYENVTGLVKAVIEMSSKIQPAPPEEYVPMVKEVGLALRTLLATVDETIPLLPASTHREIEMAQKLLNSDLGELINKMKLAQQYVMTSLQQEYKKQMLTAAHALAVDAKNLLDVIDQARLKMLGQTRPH
Sequence of UniProt A8CG34 (A8CG34 whole entry, looked up): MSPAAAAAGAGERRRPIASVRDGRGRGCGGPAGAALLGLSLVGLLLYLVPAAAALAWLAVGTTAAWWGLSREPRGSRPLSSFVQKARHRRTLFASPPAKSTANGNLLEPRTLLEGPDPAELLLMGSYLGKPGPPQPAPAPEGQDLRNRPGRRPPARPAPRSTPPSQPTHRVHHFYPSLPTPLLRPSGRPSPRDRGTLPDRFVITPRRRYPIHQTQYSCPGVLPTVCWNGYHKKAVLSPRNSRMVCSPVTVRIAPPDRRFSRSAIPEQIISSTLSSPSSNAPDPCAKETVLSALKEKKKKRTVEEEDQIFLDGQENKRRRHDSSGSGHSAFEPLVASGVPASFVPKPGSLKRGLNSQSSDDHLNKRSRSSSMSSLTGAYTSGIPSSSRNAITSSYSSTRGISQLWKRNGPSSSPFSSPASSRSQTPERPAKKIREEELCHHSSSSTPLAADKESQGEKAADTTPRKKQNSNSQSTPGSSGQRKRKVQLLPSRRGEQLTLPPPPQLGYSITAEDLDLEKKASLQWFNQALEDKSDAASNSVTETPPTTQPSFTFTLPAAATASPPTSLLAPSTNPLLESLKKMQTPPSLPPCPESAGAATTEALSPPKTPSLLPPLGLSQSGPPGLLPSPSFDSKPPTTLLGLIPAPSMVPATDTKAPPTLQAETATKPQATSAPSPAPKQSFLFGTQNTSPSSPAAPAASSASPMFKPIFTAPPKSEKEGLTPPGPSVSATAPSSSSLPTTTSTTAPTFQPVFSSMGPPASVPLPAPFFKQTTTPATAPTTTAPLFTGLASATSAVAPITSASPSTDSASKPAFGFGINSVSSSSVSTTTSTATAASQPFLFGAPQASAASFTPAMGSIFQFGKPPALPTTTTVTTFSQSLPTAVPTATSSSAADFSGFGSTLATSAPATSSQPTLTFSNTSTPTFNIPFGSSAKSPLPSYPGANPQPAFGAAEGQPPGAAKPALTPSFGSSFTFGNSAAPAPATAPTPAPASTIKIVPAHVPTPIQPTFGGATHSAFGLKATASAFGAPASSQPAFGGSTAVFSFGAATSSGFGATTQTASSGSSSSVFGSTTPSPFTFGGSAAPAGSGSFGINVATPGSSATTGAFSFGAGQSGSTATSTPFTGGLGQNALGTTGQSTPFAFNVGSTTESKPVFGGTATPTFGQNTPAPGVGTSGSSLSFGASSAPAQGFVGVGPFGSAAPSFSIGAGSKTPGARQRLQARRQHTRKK
Sequence of UniProt O94880 (O94880 whole entry, looked up): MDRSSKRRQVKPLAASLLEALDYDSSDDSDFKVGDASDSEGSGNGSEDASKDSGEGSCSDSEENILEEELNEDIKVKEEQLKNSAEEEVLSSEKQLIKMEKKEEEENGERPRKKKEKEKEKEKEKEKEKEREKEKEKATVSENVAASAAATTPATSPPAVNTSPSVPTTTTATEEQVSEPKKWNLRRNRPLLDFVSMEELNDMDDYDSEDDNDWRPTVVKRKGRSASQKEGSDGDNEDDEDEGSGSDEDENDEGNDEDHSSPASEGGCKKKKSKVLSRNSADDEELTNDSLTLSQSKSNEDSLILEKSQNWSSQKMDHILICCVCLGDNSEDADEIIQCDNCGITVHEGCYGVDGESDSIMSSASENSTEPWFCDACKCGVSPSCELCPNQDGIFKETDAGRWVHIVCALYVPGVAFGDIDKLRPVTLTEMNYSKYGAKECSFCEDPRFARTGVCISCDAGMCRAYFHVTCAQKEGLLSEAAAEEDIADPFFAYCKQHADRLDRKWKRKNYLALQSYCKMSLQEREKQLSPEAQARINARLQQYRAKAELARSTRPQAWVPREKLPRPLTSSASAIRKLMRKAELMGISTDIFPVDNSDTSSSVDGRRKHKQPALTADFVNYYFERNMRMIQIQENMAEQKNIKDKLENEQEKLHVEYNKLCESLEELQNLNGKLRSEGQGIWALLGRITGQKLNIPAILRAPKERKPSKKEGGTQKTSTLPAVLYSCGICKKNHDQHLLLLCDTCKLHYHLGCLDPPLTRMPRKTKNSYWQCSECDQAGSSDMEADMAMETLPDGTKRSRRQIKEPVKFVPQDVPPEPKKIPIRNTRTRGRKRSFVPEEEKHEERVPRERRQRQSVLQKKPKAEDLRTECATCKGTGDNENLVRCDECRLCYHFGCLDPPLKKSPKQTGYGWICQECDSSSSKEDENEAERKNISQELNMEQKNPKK
Sequence of UniProt Q9UHX1 (Q9UHX1 whole entry, looked up): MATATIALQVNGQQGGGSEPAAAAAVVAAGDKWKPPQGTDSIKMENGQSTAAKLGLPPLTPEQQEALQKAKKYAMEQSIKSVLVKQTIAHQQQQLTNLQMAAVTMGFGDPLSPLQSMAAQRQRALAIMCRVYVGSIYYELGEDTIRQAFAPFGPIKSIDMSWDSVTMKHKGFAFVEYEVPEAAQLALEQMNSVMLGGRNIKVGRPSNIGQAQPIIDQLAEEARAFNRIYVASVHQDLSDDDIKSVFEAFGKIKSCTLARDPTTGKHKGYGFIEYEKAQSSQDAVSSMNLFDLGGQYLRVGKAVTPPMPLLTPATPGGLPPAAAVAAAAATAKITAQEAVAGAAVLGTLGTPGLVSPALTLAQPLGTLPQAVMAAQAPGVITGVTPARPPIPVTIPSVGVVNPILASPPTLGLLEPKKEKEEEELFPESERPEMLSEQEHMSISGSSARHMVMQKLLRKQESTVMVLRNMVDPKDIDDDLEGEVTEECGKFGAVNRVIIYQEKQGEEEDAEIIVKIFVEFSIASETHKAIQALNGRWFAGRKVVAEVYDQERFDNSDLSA
Sequence of UniProt P60673 (P60673 whole entry, looked up): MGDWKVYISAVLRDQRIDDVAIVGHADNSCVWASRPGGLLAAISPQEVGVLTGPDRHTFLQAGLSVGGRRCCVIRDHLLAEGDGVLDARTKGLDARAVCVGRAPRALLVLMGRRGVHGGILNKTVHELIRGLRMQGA
Sequence of UniProt Q15004 (Q15004 whole entry, looked up): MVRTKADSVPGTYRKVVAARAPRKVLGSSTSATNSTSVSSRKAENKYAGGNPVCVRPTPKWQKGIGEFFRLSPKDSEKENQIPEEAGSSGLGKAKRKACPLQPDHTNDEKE

Target | log2 fold change (crizotinib) | log2 fold change [1] | log2 fold change (duvelisib) | log2 fold change (gandotinib) | log2 fold change (tozasertib) | log2 fold change (doramapimod) | log2 fold change [2] | log2 fold change (nilotinib) | log2 fold change [3] | log2 fold change (dasatinib) | log2 fold change [4] | log2 fold change [5] | log2 fold change (quisinostat) | log2 fold change (tipifarnib) | log2 fold change [6] | log2 fold change [7] | log2 fold change (lapatinib) | log2 fold change (pictilisib) | log2 fold change (bafetinib) | log2 fold change [8]
PDE4DIP (UniProt E9PS60) | -0.034 | -0.688 (active) | -0.077 | 0.233 | -0.026 | 0.075 | 0.147 | -0.074 | 0.052 | -0.158 | -0.045 | -0.073 | -0.256 | 0.081 | -0.205 | -0.025 | – | – | – | –
NA (UniProt Q4G0T1) | 0.023 | -0.044 | 0.035 | -0.015 | – | 0.042 | 0.034 | – | – | 0.054 | – | 0.095 | 0.034 | – | 0.054 | 0.062 | – | – | – | –
PRKD3 (UniProt O94806) | -0.199 | -0.643 (active) | – | 0.423 | 0.092 | -0.075 | 0.46 | 0.054 | -0.086 | – | -0.03 | – | -0.014 | 0.087 | -0.174 | 0.054 | 0.031 | 0.019 | -0.086 | 0.001
PTK2 isoform 2 (UniProt Q05397) | – | – | 0.298 | – | 0.125 | – | – | – | – | 0.014 | – | 0.102 | – | – | – | -0.168 | 0.049 | 0.067 | -0.087 | 0.034
PFN3 (UniProt P60673) | -0.046 | -0.458 | – | 0.119 | 0.155 | 0.083 | 0.193 | -0.104 | 0.001 | – | 0.033 | – | -0.349 | -0.083 | -0.044 | – | -0.199 | – | – | -0.087
PPP2R5C isoform 2 (UniProt Q13362) | 0.234 | -0.021 | -0.064 | 0.026 | – | -0.043 | -0.005 | -0.028 | 0.021 | -0.02 | -0.068 | 0.028 | 0.347 (active) | 0.028 | -0.284 | -0.051 | – | 0.151 | 0.103 | –
PRIMPOL (UniProt Q96LW4) | -0.097 | – | 0.003 | – | -0.031 | 0.014 | – | 0.112 | -0.089 | 0.034 | -0.15 | -0.037 | -0.039 | 0.17 | 0 | -0.126 | – | 0.02 | -0.225 | –
PHF14 (UniProt O94880) | – | – | 0.024 | – | -0.117 | – | – | -0.127 | -0.203 | -0.1 | 0.082 | 0.085 | – | 0.073 | – | – | 0.199 | -0.049 | -0.013 | -0.077
POM121C (UniProt A8CG34) | – | 0.007 | – | 0.051 | – | – | -0.091 | – | – | – | – | – | – | – | – | -0.09 | 0.164 | 0.19 | 0.135 | 0.022
PPP2CA (UniProt E7ESG8) | – | – | – | – | – | – | – | 0.025 | -0.108 | – | -0.232 | – | – | 0.356 | – | – | – | – | – | –
POLR2F (UniProt U3KPV3) | – | – | 0.012 | – | 0.109 | – | – | – | – | -0.024 | – | 0.038 | – | – | – | – | – | – | – | –
PHC1 (UniProt P78364) | 0.063 | – | -0.025 | – | 0.022 | -0.254 | – | 0.054 | 0.023 | 0.087 | -0.024 | -0.049 | -0.003 | -0.02 | 0.003 | – | – | -0.025 | 0 | –
PHOSPHO2 (UniProt C9JD35) | 0.02 | – | – | – | 0.234 | -0.084 | – | – | – | – | – | – | 0.073 | – | -0.102 | – | – | – | – | –
PPIC (UniProt P45877) | -0.131 | -0.078 | -0.095 | -0.042 | – | 0.086 | 0.079 | -0.112 | 0.069 | 0.037 | -0.02 | -0.036 | -0.063 | 0.145 | 0.206 | -0.045 | – | -0.003 | -0.061 | –
PIAS2 (UniProt O75928) | -0.045 | – | 0.075 | – | 0.048 | -0.007 | – | -0.019 | -0.005 | -0.097 | 0.068 | -0.026 | 0.061 | -0.086 | 0.004 | 0.025 | – | – | – | –
PCLAF (UniProt Q15004) | 0.024 | -0.079 | 0.037 | 0.108 | -0.029 | 0.009 | 0.05 | -0.115 | 0.081 | 0.001 | 0.02 | -0.087 | -0.044 | 0.018 | -0.018 | 0.094 | – | 0.015 | -0.01 | –
PTK2B (UniProt Q14289) | – | -0.026 | -0.034 | 0.385 (active) | 0.019 | – | -0.05 | 0.011 | 0.109 | 0.041 | 0.026 | 0.059 | -0.122 | -0.067 | 0.377 (active) | -0.04 | -0.075 | -0.043 | 0.098 | 0.072
PYGO2 (UniProt Q9BRQ0) | 0.067 | 0.014 | -0.046 | 0.078 | -0.076 | 0.032 | -0.022 | 0.01 | 0.044 | -0.028 | 0.063 | 0.004 | 0.016 | -0.02 | -0.015 | 0.029 | – | -0.038 | -0.046 | –
PDIA4, A0A499FI48 | -0.063 | 1.32 (active) | -0.101 | -0.18 | – | -0.039 | -0.154 | – | – | -0.004 | – | 0.044 | -0.02 | – | 0.164 | – | – | – | – | –
PUF60 isoform 2 (UniProt Q9UHX1) | 0.005 | 1.05 (active) | – | -0.09 | -0.161 | -0.058 | -0.09 | -0.011 | -0.027 | – | 0.05 | – | 0.013 | 0.023 | 0.017 | -0.184 | -0.038 | -0.003 | -0.006 | -0.016
PHGDH, A0A286YFE1 | – | – | 0.244 | – | – | – | – | – | – | 0.086 | – | 0.258 | – | – | – | – | -0.214 | 0.114 | -0.313 | -0.29
PPT2, A0A140T9Y1 | – | – | – | – | – | – | – | -0.054 | 0.086 | – | 0.089 | – | – | 0.1 | – | – | – | – | – | –
